Data as given in the supplement of paper PMC3334620.
In all, about 33,000 sequences were measured (“E-score (-0.5 to 0.5)”: median about -0.053, highest 2% from about 0.37 on). The sample holds the highest values, similar sequences and a random draw of the others, so the mix is not that of the screen.

What follows are sequences tested against Hap1 (UniProt P0CE41) (assay: PBM E-score (8-mer binding enrichment) (E-score (-0.5 to 0.5)); higher = stronger / more preferred TF binding). Details: protein concentration: 200 nM; construct: GST-DNA-binding domain.
Description: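 Universal 'all 10-mer' protein binding microarrays (Agilent AMADID 015681) probed with GST-tagged S. cerevisiae TFs (full-length or DBD) made by in vitro transcription/translation (PURExpress), about 100-200 nM. Bound TF was detected with fluorescent anti-GST. Each ungapped 8-mer (which stands for itself and its reverse complement) is scored by the PBM enrichment score (E-score), a modified Wilcoxon-Mann-Whitney statistic from -0.5 to +0.5, computed with the Universal PBM Analysis Suite. Scale: above 0.35 generally sequence-specific binding.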

Sequence of UniProt P0CE41 (P0CE41 whole entry, the tested form may be a part): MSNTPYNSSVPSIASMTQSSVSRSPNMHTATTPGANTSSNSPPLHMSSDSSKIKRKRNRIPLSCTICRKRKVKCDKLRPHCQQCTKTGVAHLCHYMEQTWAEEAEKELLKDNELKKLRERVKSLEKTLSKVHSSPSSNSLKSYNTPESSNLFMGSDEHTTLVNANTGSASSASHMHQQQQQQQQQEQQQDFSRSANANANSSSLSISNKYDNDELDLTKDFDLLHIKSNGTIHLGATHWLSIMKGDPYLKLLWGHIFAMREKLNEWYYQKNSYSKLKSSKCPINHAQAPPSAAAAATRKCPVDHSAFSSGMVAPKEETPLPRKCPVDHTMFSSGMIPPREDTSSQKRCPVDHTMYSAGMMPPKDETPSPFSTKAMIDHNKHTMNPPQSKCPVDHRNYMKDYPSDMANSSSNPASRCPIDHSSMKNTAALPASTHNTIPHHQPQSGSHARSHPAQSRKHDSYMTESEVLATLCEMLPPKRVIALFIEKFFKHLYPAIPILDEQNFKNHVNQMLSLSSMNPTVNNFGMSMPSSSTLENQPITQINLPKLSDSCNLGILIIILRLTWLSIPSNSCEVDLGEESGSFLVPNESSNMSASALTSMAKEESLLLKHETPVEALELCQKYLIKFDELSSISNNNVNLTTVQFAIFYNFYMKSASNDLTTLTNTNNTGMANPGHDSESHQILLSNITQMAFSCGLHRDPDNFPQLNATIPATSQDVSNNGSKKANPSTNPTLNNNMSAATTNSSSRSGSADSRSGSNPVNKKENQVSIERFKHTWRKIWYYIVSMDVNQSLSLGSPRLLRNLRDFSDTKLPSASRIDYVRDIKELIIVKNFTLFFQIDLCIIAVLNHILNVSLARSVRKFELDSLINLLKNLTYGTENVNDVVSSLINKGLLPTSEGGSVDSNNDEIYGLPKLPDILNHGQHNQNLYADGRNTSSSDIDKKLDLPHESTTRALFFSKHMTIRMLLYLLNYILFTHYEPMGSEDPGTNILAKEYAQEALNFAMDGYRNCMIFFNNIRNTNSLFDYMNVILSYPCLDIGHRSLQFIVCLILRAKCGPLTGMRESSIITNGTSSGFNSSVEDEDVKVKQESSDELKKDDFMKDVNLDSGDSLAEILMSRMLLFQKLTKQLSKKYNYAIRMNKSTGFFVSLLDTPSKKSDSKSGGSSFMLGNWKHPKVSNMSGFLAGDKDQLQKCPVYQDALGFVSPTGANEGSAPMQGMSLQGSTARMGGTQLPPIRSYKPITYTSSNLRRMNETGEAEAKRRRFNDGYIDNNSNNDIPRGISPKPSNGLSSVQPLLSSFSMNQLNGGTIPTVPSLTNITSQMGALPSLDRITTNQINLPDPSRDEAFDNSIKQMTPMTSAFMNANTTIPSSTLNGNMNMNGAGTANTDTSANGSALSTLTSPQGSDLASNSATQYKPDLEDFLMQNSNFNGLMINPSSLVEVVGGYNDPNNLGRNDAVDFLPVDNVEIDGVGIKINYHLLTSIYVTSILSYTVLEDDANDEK

Sequence | PBM E-score
AACGATAG | 0.118
CGGGGTGA | 0.214
GGGAAATA | 0.13
CACCAATC | -0.0582
CAGCTACA | -0.156
AGTTATCA | -0.0683
CCCAATTC | -0.135
AGCCGAAC | 0.227
GTCGCGAC | 0.244
GCCGGGAA | 0.326
CACCGATA | 0.375
CTAACGTC | 0.00466
GCTACGCC | -0.0393
GCCGGAGA | 0.372
GTCCGAAA | 0.421
CCGGGGGA | 0.343
GCCGGGCC | 0.221
AGGAGGCC | -0.254
ATCCGGCG | 0.355
ACTAAGCC | 0.094
ATCGCCGC | 0.286
ACGGCGAA | 0.0956
CTCGGGTA | 0.264
ACCGGTAT | 0.424
CGCCGAAG | 0.359

Sequence | PBM E-score
TATCAGAA | 0.0826
ATTCCCTC | -0.083
GTTCGATA | 0.0968
ATTTTCCC | 0.123
AGGGATTA | -0.136
ACCGATAT | 0.43
GGATTTAC | 0.415
CGGGTGGC | 0.152
CCGGCCCA | 0.231
ACGGGAAC | 0.101
GCCGGTCA | 0.177
ATGGAAAC | -0.0981
GCCAGTTA | -0.14
CGACCTAA | 0.161
AAGAAAGC | -0.113
CCGGAGAC | 0.373
GGGAATAA | 0.396
TTGCGCAA | -0.00107
GCTCGGCC | 0.375
CTCCGCAG | 0.216
ATGTACGA | 0.105
CGGGAATA | 0.458
GGCTAAAA | 0.0064
CTCTCCGA | 0.203
TGCGGAAA | 0.213

Sequence | PBM E-score
CCTAAAAA | 0.00566
ACAGTACA | -0.00621
AGCGGCCG | 0.325
GATCAAAC | -0.0316
GACAGAGC | -0.162
AAGCCGAG | 0.372
CTCCAGAG | -0.0749
GCTCCTAC | -0.0888
ACGAACCA | -0.038
CCGGTAAA | 0.456
CAATTTGC | -0.103
AGAGTTAA | -0.105
ACCAGGAT | 0.0532
AGTCCGCC | 0.292
AACCGGCT | 0.252
AGCTCGGA | 0.325
GCCGCCGA | 0.26
GCGAGCGC | 0.137
ATTGTCCC | 0.0458
AGTCCGTG | 0.299
ACGCTCGA | -0.125
CGGATACA | 0.385
TCACTTAA | -0.167
TCACCGCA | 0.0366
ACTCCGTA | 0.244

Sequence | PBM E-score
AAAAGGTT | -0.211
CGGGGCAA | 0.198
CCGAAATA | 0.351
CGCAGGGC | -0.0256
GGTCCCCA | 0.0281
CATCCGGC | 0.342
ACTATCAA | 0.0295
CCCGGCCC | 0.341
ACTCCGGA | 0.461
AAATCCTT | 0.0613
ACTGCTAG | -0.267
GACACAGA | 0.0169
GCCGATCC | 0.258
CTAGAGGA | -0.241
CTCGGACA | 0.415
ATCCGGGG | 0.399
CCGGGGTA | 0.301
CGTCCGGA | 0.443
CCAGTGCG | 0.0478
GGACGGAC | 0.358
ACGCAGAA | -0.0372
AAACTCCG | 0.456
ACCGGAGT | 0.4
CCGAAAAA | 0.398
CTCCCCGC | 0.204

Sequence | PBM E-score
TAACTTAA | 0.0501
AGGGCCCG | 0.106
CTAACAGA | -0.101
AACGCCCC | 0.128
AGTCCGAG | 0.428
ATCGCCGA | 0.445
ATAAATCC | 0.325
ACAGCTAC | -0.11
ACTAGACA | -0.0952
TCGTTCAA | -0.246
GCGATATA | 0.24
AATCCGAC | 0.363
TCTCCACA | -0.243
TCCGGCAA | 0.326
AAATTCCG | 0.376
AGATCCCG | 0.283
CAGTGCCC | 0.00772
CCGGTATA | 0.425
ATCCGATC | 0.326
CTCCGTTA | 0.367
CGTACCTC | -0.0658
CGGAGGAG | 0.284
GCAAGGAC | -0.115
AGCCGGCG | 0.352
ACGTCCTG | -0.211

Sequence | PBM E-score
GAAACCGA | 0.274
CGGGTGAG | 0.201
CTCGGATC | 0.383
GACGGACA | 0.325
ATTTCGGC | 0.326
ACTATGCA | -0.16
GTCCGGCA | 0.35
AAAACCGA | 0.396
GGGTGATA | 0.167
CGGCCGAC | 0.415
AAAAGCCT | -0.221
GCGTCTAA | -0.0983
GGAAAACA | 0.139
ACGGTAAG | 0.067
GGCATACC | 0.107
ATACCCGG | 0.38
TAGTCCGA | 0.42
CGTCCAAG | -0.111
CCGGCCTA | 0.288
GCATATCA | 0.0762
CCCTCGGC | 0.268
GCGTCGGA | 0.375
AGCACTAT | -0.257
GCCCGATA | 0.423
TCTCCGAA | 0.429

Sequence | PBM E-score
ATAGCCAG | -0.293
AGCCGGCT | 0.25
CGTCTGAC | -0.045
AAAGAATT | -0.0164
ATTTTCCA | -0.0537
ACGCCCGA | 0.371
AGGCTCAT | -0.159
AGCCCCTG | -0.269
AATCCCGG | 0.397
CACCGGGA | 0.261
TGGAATAA | -0.128
ACCCCGAA | 0.377
CATTTAGG | -0.112
ATTCAAAG | -0.213
CCGGGACG | 0.199
TGAAGGCA | -0.35
CCTCTTCC | -0.0207
GACCGGAA | 0.361
AACCGGCG | 0.382
CGAGTTGC | -0.053
AGTTATCC | 0.106
GCGGCAAC | 0.00981
CTCCGGAG | 0.467
AAGGCCGG | 0.408
CCCACCGC | 0.153

Sequence | PBM E-score
AATTCGGA | 0.414
AGGCGGAC | 0.288
AGGCCGGA | 0.336
TAGAGCAA | -0.296
CGCCGTAA | 0.283
AGCCCGGG | 0.36
ACGTCCAA | -0.0855
CGGAGCTA | 0.443
GAGACCGC | 0.0393
CGCCATCC | -0.00934
CCGGGCGA | 0.376
ACATGTAG | -0.081
AGGATTTC | 0.0343
GTCGGAAA | 0.361
CATAACCG | 0.133
ACGGCGGA | 0.273
AATAGCAT | -0.0964
CATTACCG | 0.198
ATCGGACA | 0.394
GCCAGAGA | -0.227
CGCGACTA | 0.197
CGGGGTTC | 0.211
GTCCCGGA | 0.343
CTAACCGA | 0.176
CGGCCTTA | 0.439

Sequence | PBM E-score
AGGTCCGG | 0.396
GAGGCCAA | -0.0324
GTCTCGGA | 0.358
GAAAAGTA | -0.0758
ACGGCCGT | 0.373
AAGATGGG | -0.126
AGCTCGGC | 0.354
ACGGACAG | 0.113
CCGATCCA | 0.269
CCCGGAGG | 0.285
GAGACGCC | 0.0301
CGCCGATA | 0.426
CAGGACGC | -0.246
AATAGTAT | 0.103
GGCGAACC | 0.0857
CCCGGGAA | 0.339
ACCCGGAG | 0.423
CAGCCGGA | 0.33
AGTCCGGA | 0.452
ACACCTGA | -0.135
CTACTACC | 0.068
CAGCGGAG | 0.245
GGGAAACA | 0.112
CCGAAAAG | 0.311
CGATCGGA | 0.354

Sequence | PBM E-score
CCCCCAAG | -0.195
CGCTAGCG | 0.0545
GTCAGTCA | -0.172
GGCGATAA | 0.392
ACGGCCAA | 0.166
ACCCCGAG | 0.348
ACCGGCCC | 0.329
TCTATGAA | -0.115
CACCGGAC | 0.417
AGGAAGTA | 0.0541
GTTTCGAA | -0.219
CATGGGTC | -0.168
AACGATAT | -0.0547
ACCGATAC | 0.371
TGCCGAAA | 0.303
AAGCCGAT | 0.399
GTCCGGAC | 0.454
ACACTAGA | -0.095
AGACCGGC | 0.235
CAGATTGA | -0.0798
CGTCCGCA | 0.228
CATCCGCA | 0.224
ATCTCCGG | 0.483
CGACCGAG | 0.371
AACCGAAT | 0.301

Sequence | PBM E-score
ACGCACCT | -0.185
CCGTCAAA | 0.114
AGTTCCGA | 0.395
CCCGACCC | 0.167
TCCGGAGA | 0.442
TACGATAA | 0.0399
CAATCTGA | -0.151
CCGGAATC | 0.416
CGACGTAG | -0.0488
ACGATCCG | 0.302
ACTCGGCG | 0.259
ATATATCA | 0.0242
CTATATCC | 0.202
AGATCCGA | 0.359
GGGCGGAA | 0.267
CCGGAGGC | 0.286
AGAGCGAT | 0.0667
CATATCGC | 0.179
CGGTATTA | 0.412
ATCCCGGG | 0.376
CCTCCGGA | 0.418
TGAGCCAA | -0.233
CACCGAGC | 0.297
CTTTCCGA | 0.316
CAAGTTCC | 0.124

Sequence | PBM E-score
CGTGAGAC | 0.00208
GACTCCGC | 0.174
AAGCCTCA | -0.136
GAGAGATA | 0.0119
CAAAGAGC | -0.176
CGTCCGTA | 0.309
GATGAGGC | -0.0801
AGGTCGCA | 0.101
AGAGGAGA | -0.242
CCAATCTC | 0.00791
GATCCGCA | 0.253
CGGATCCC | 0.28
ACGGCTGG | 0.00715
ACCGAAAC | 0.323
GACTGTAC | -0.171
AGATAGCC | 0.0418
ATACCGCG | 0.21
TCCGCCGA | 0.425
AACCGGTG | 0.329
ATTCCCGA | 0.395
CGGACGTC | 0.258
AATACCGC | 0.304
ATACGTGC | 0.0178
CCCGTCCG | 0.314
ATCAACAC | -0.154

Sequence | PBM E-score
ACCGGACT | 0.408
GGCGGAAC | 0.257
CTCTCGGA | 0.4
CGAGAAAC | 0.187
CCCCGAGA | 0.319
CCGGCTAA | 0.331
TCGACCGA | 0.393
CCGCCGCA | 0.135
ACAGGGCC | 0.115
CGGGCCTA | 0.383
TCTCCAAA | -0.138
GTTCCCTA | -0.0618
TAGTTTCA | -0.024
ATCATTCG | 0.0233
ATGATCCC | 0.0807
AAGTTAGG | -0.0844
GGTGATAA | 0.378
AATGCCGA | 0.405
ACGGAAAG | 0.232
GGCCGCTA | 0.225
CTGGTAGA | -0.2
GTACGATA | -0.189
CGACACGA | 0.0811
ACCGGGTC | 0.194
AGCGATAC | 0.065

Sequence | PBM E-score
AACAAAGT | 0.00728
CCGGGCAA | 0.322
GTCAGCAA | -0.157
CCGGACTC | 0.361
CAAACGGA | 0.324
AACGGAGT | 0.373
AGTTTCCC | -0.0919
AAACTCCT | -0.1
AGTCCAAG | -0.404
GAAGGTCC | 0.0808
ATACTGAG | -0.143
CCCCTTAC | -0.132
CGGCCGTC | 0.277
ACCCGTAC | 0.0493
TCGAGAAA | -0.271
CATCGCCG | 0.293
TCGATAAA | 0.146
ACGGGAAA | 0.174
ATCCGTTG | 0.301
